The full list was thinned out, with hits kept by preference.
RT RNaseH block – blocks HIV-1 RNase H cleavage of RNA/DNA duplex. P04585. RT-RNase H RNA/DNA duplex cleavage, fluorescence. inhibition, % at 10 µM. 65,000 compounds, 1.9% hits; in the data active = inhibition above about 50%
Active calls of the source: *.

SMILES	RT RNaseH block
CCc1c(C)nc(N2CCOCC2)[nH]c1=O	-1
CCC(=O)Oc1oc(-c2ccccc2)nc1C=Nc1ccccc1OC	-6
O=C(COc1ccc2ccc(=O)oc2c1)Nc1ccc2c(c1)OCCO2	2
CCOC(=O)c1[nH]c2ccc(OC)cc2c1NC(=O)CN1CCN(c2ccccn2)CC1	-5
Cc1ccc(C(=O)Nc2cccc(C(=O)O)c2)cc1S(=O)(=O)N1CCCCC1	5
Cc1oc2nc(SCC(=O)N3CCCCC3)nc(N)c2c1C	-27
O=C(Nc1ccc(N2C(=O)C3C4C=CC(C4)C3C2=O)cc1)Nc1cccnc1 (stereo not drawn)	-2
COc1ccc(Cl)cc1C(=O)CSc1nc(N)cc(N)n1	-30
CC1(C)Cc2c(C#N)c(N)sc(=S)c2CS1	62*
CC(Sc1nc2ccccc2s1)C(=O)N1CCOCC1 (stereo not drawn)	0
Clc1ccc2nc(N3CCN(c4ccccc4)CC3)sc2c1	12
CC1(C)Cc2nc3sc4c(SCC(=O)NCc5ccco5)ncnc4c3cc2CO1	3
CCOC(=O)NC1(Nc2ccc(Cl)cn2)Oc2ccccc2O1	57*
O=C(COC(=O)C1COc2ccccc2O1)NC(=O)Nc1ccc2c(c1)OCCO2 (stereo not drawn)	51*
Cc1ccc2c(c1)c1cccc3c1n2CCN3CCC(N)=O	9
Cc1cccc(-c2nc(CN3CCCC(C(=O)NC4CCCCC4)C3)c(C)o2)c1 (stereo not drawn)	10
CC1=CC(C)(C)N=C(Nc2ccc(C)cc2)S1	-7
O=C1C2ON(c3ccccc3)C(c3cccnc3)C2C(=O)N1c1ccccc1 (stereo not drawn)	3
COC(=O)c1c(N2C(=O)CCC2=O)sc2c1CCCC2	-8
CCOC(=O)c1ccc(NC(=O)C2C3C=CC(C3)C2C(=O)O)cc1 (stereo not drawn)	9
COC(=O)Cc1cc(=O)[nH]c(/N=C(/NC(=O)c2ccccc2)Nc2ccccc2C)n1	53*
COc1ccc(CNC(=O)CCCCCn2c(SCC#N)nc3cc4c(cc3c2=O)OCO4)cc1	57*
COc1cc2cc3c(N)c(C(=O)NCc4ccco4)sc3nc2cc1OC	4
CCC(Sc1nc(C)cc(C)n1)C(=O)O (stereo not drawn)	-9
CCOC(=O)c1sc2nc(-c3ccco3)c3c(c2c1N)CC(C)(C)OC3	90*
SMILES	RT RNaseH block
CC(Nc1n[nH]c(=S)[nH]c1=O)C(=O)OCc1ccccc1 (stereo not drawn)	53*
O=C(O)CCCC(=O)Nc1nc(-c2ccccc2)cs1	-6
COc1ccc(NC(=O)c2cc(C(C)C)on2)cc1OC	-3
COc1ccc(C2C(C#N)=C(N)Oc3cc(C)n(CCN4CCOCC4)c(=O)c32)cc1OC (stereo not drawn)	-16
CCOC(=O)C1CCN(S(=O)(=O)C(F)(F)c2nc3ccccc3s2)CC1	-4
CCc1ccc(C2CC(=O)N3CN(c4ccccc4)CSC3=C2C#N)cc1 (stereo not drawn)	62*
O=S(=O)(c1ccccc1)n1ccc2ccccc21	-112
Cc1ccc(-n2c(O)c(C=Nc3ccccc3N)c(=O)[nH]c2=O)cc1C	3
Cc1cc(C(=O)CSc2n[nH]c(N)n2)c(C)n1-c1cc(F)ccc1F	-33
Cc1cc(NC(=O)c2cccc(S(=O)(=O)N3CCOCC3)c2)c2ccccc2n1	-2
CCOC(=O)c1ccc(N=Cc2nc3ccccc3n2C)cc1	-4
NC(=O)c1c(-c2cccs2)csc1N	80*
Nc1ccc(SC(F)(F)F)cc1C(=O)c1ccccc1	-80
COc1cc(NS(=O)(=O)c2ccc(NC(=O)COc3ccc(C)cc3)cc2)nc(OC)n1	-5
COCCn1c(C)cc(C(=O)CSc2nc(C)nc3sc4c(c23)CCC4)c1C	3
Cc1cc(NC(=O)CSc2ccc(Cl)cc2)no1	14
Cn1cccc1P(=O)(c1cccn1C)c1cccn1C	-7
CCOCCn1c(SCc2c(F)cccc2Cl)nc2c1c(=O)[nH]c(=O)n2C	-9
COc1ccc(OC)c(C2CC(=O)N3CN(c4ccccc4)CSC3=C2C#N)c1 (stereo not drawn)	4
Cc1ccc(-c2nc3ccccc3[nH]2)cc1NC(=O)c1ccco1	-6
NC(=O)Nc1ccc(Oc2c(F)c(F)c(F)c(F)c2F)cc1	-21
Cc1cc(C)nc(N2CCC(C(=O)Nc3cccc(C(F)(F)F)c3)CC2)n1	9
CCCOC(=O)CSC1=C(C#N)C(c2ccccc2OCC)C(C#N)C(=O)N1 (stereo not drawn)	6
O=C1CC(N2CCN(C3CCc4ccccc4C3)CC2)C(=O)N1c1ccccc1 (stereo not drawn)	-3
CCOC(=O)c1oc2ccccc2c1NC(=O)c1cccc(OC)c1OC	-32
COC(=O)c1sccc1NC(=O)c1csc(C)c1	-28
CS(=O)(=O)Nc1ccccc1C(=O)c1ccccc1	-16
O=C(CCN1CCCCC1)NCC1OCCc2ccccc21 (stereo not drawn)	1
CCC(c1nnnn1Cc1ccco1)N(CCc1ccccc1)Cc1cc2cc(C)ccc2[nH]c1=O (stereo not drawn)	61*
COC(=O)/C=c1\sc2ncnn2c1=O	56*

Compound activity as filed in PubChem BioAssay.
